GC-B act – GC-B (human) receptor activation; P20594; HEK293-GC-B cells, CNP EC30, cGMP TR-FRET; 0% at EC30 CNP, 100% saturating CNP; activation, % at 10 µM; 370,000 compounds, 0.11% hits; AID 1920062;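 active = activation at 10 µM reaching about 35% in either raw or pattern-adjusted values, limit read from the data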
Exocytosis inh – lytic granule exocytosis inhibition; TALL-104 LAMP-1 surface exposure, flow cytometry; cells stimulated with thapsigargin and PMA; inhibition, % at 10 µM; 360,000 compounds, 0.66% hits; AID 651702;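 active = inhibition above about 55%, limit read from the data; inconclusive = no clear call, values can overlap the other calls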
GC-A act – GC-A (human) enzyme activation | 370,000 compounds, 0.14% hits | activation, % at 10 µM | P16066 | AID 1671463 | HEK293 GC-A cells, cGMP TR-FRET, EC30 ANP; 0% at EC30 ANP, 100% saturating ANP; in the data active = activation above about 40%
Myeloid diff MLP – myeloid differentiation induction. ER-HoxA9 myeloid progenitors, lysozyme-GFP differentiation, flow cytometry. calls only at 10 µM. 360,000 compounds, 1% hits;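 active = normalized GFP-positive differentiation at or above the plate's own cutoff, the solvent-only control mean plus 3 SD; inconclusive = no clear call, values can overlap the other calls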;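 note: cells exposed to compound for four days before flow analysis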
* hit, by the source's call; i = inactive; ? = inconclusive; / = not tested or not shown; + = active, no number. This is a sample that favours compounds with a hit; in the whole collection about 1.8% have one here.

SMILES	GC-B act	Exocytosis inh	GC-A act	Myeloid diff MLP
COc1cc2c(cc1OC)C1=CC(=O)C(=O)N1C(C)(C)C2	5	3	-2	+
C[C@@H]1CN([C@H](C)CO)S(=O)(=O)c2ccc(Br)cc2O[C@H]1CN(C)C(=O)C1CC1	-12	-2	-12	i
O=C(O)c1cc(-c2cccnc2)nc2ccc(Br)cc12	8	-1	37	+
CCOC(=O)C1CCCN(Cc2cccc(Oc3ccccc3)c2)C1 (centres undefined)	6	2	3	i
COc1ccc(C(c2nnnn2-c2ccc(OC)cc2)N2CCN(C/C=C/c3ccccc3)CC2)cc1 (centres undefined)	-1	19	2	i
CCC(O)(CC)C(=O)N/N=C/c1cc(Br)cc(Br)c1O	-5	3	1	i
Cc1nc2ccccn2c1C(=O)N=Nc1c(O)n(CCC(C)C)c2ccccc12	3	71*	14	/
O=C1N[C@@H](Cc2ccccc2)COC(=O)[C@H](Cc2ccc(F)cc2)C/C=C\C[C@H]1CC(=O)N(CCO)Cc1ccccc1	-4	12	2	i
CCOc1ccc(N2C(=O)CC(Sc3nccc(C)n3)C2=O)cc1 (centres undefined)	-2	1	0	i
O=C(NC1CCCC1)c1ccc(COc2ccccc2)o1	6	/	2	/
Cc1cc(C)nc(SCc2nnc(SCC(=O)Nc3nccs3)n2Cc2ccco2)n1	-2	-6	-5	i
CCOC(=O)C1CCN(C(=O)c2ccc3c(c2)OCCO3)CC1	1	-1	-1	i
CCC(C)(C)NC(=O)C(c1ccco1)N(C(=O)c1csnn1)c1cccc(F)c1 (centres undefined)	2	2	2	+
CCCCn1c(-c2ccco2)n[nH]c1=S	0	-5	-1	i
CCOc1ccc(NC(=O)/C(C#N)=C/c2ccc(N3CCCC3)c(C)c2)cc1	-10	2	-14	+
CN(C)CCCN(C(=O)c1cc(-c2cccs2)nc2ccccc12)c1nc2c(F)cccc2s1	-11	53	-5	i
Cc1ccc(S(=O)(=O)c2nnn3c2nc(Nc2cccc(C)c2)c2ccccc23)cc1	50*	-1	49*	i
CCC(CO)[n+]1c(C)cc(/C=C2\Sc3ccccc3N2Cc2ccccc2)cc1C (centres undefined)	-2	20	4	+
CSCCC(C(=O)NC1CCCC1)n1c(C2CCCC2)nc2ccccc21 (centres undefined)	-13	-17	-7	i
Cc1ccc(NC(=S)NC2CCN(Cc3ccccc3)CC2)cc1	-3	1	-2	i
CCCCCc1cc(=O)oc2c(C(CCN3CCCCC3)c3ccc4c(c3)OCO4)c(OC)cc(OC)c12 (centres undefined)	-7	0	-3	+
Cc1cccc(NC(=O)c2ccc(-n3cncn3)c([N+](=O)[O-])c2)c1	-7	-9	-3	i
Cn1c(N)c(C(=O)COC(=O)c2cc(C3CC3)nc3ccccc23)c(=O)n(C)c1=O	36*	-3	6	i
O=[N+]([O-])c1ccc(N/N=C/c2c[nH]c3ccccc23)cc1	-20	10	-13	+
COC(=O)c1c(NC(=S)NN2CCN(C)CC2)sc2c1CCC(C)C2 (centres undefined)	-11	64*	14	i
SMILES	GC-B act	Exocytosis inh	GC-A act	Myeloid diff MLP
CCOC(=O)C1=CN(Cc2ccco2)S(=O)(=O)N(CC)C1c1ccc(C(F)(F)F)cc1 (centres undefined)	-6	7	-12	i
CC1(C)OC(=O)C(=Cc2ccc(-c3ccc(S(N)(=O)=O)cc3)o2)C(=O)O1	16	3	40*	i
COc1cccc(OCCNC(=O)c2ccc(C)cc2)c1	2	-5	2	+
CCCCCCNC(=O)C1CSCCS(=O)(=O)N1Cc1ccc(OC)cc1 (centres undefined)	-3	/	0	/
O=C(Nc1nc(-c2ccc(S(=O)(=O)N3CCOCC3)cc2)cs1)c1ccccc1	4	-1	0	i
O=C(NCc1cccnc1)/C(=C\c1ccc(-c2ccc(Cl)c(Cl)c2)o1)S(=O)(=O)c1ccccc1	-10	101*	-39	/
O=c1c(Cl)c(Cl)cnn1Cc1nnc(-c2ccc(Cl)cc2)o1	9	45	49*	/
CCOc1ccc(N(CC(=O)Nc2ccc(F)c(F)c2)S(=O)(=O)c2c(C)noc2C)cc1	3	1	2	i
COc1cccc(OCc2cc(C(=O)N3CCC(c4ccncc4)CC3)no2)c1	2	35	1	+
COc1cccc(CN2CCNC(=O)C2CC(=O)NCCc2ccccn2)c1 (centres undefined)	2	-4	-2	i
Cc1[nH]c2ccccc2c1C(=O)c1cc(Cc2ccccc2)sc1N	3	35	48*	i
